Shown is part of a subset that was picked to be rich in hits.
KDM5B inh: KDM5B demethylase inhibition; KDM5B demethylase, FDH-coupled NADH fluorescence (FDH is formaldehyde dehydrogenase); Potency, µM (series often up to 57.7 µM), usual class: inhibitors; actives 2.6% (n = 220,000); active = well fitted inhibition curve with a large enough effect; note: nearly all actives have a fitted effect of over 70% in size
Target sequence (Q9UGL1 whole entry, looked up): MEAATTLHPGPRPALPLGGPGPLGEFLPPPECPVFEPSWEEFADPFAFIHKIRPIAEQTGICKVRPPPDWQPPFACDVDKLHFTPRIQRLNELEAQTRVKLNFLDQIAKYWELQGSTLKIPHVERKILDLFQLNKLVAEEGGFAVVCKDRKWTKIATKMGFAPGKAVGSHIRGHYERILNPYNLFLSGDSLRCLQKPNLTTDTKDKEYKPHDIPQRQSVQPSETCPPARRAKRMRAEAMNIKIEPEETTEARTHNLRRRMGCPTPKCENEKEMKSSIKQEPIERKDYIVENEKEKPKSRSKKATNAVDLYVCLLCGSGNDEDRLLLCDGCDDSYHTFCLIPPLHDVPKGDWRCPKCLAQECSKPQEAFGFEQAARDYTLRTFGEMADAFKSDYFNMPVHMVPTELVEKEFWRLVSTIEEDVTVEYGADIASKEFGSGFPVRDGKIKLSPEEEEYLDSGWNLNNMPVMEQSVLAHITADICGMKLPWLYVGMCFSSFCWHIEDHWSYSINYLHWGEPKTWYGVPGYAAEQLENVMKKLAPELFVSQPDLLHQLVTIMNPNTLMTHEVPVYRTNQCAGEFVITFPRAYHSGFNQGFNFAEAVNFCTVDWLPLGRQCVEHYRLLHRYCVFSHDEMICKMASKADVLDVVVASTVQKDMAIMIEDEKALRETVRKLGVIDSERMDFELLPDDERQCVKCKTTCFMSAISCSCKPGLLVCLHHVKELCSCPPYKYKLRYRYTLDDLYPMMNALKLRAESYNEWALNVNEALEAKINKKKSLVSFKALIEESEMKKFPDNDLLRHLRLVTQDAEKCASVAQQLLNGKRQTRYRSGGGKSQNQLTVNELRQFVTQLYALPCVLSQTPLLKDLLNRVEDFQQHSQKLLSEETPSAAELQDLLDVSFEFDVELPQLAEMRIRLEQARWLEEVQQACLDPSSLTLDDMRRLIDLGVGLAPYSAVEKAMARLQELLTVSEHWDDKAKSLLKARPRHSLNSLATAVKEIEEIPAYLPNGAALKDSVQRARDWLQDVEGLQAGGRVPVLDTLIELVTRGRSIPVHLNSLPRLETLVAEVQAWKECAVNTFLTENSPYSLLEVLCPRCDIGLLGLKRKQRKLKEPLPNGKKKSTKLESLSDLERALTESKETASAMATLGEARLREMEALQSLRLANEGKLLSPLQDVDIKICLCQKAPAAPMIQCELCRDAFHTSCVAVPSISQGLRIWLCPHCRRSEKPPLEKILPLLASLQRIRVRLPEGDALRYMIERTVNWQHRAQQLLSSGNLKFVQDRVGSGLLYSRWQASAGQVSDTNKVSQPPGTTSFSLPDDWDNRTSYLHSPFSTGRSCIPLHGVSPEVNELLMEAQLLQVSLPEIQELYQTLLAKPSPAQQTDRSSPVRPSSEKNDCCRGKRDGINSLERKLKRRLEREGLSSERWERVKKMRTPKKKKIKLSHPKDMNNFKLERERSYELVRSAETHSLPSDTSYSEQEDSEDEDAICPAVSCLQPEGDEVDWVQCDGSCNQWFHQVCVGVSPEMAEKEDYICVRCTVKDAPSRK
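Coupled FDH/NAD⁺ fluorescence readout. KDM5BΔAP 200 nM final; compound titration, 10 min RT preincubation; substrate mix 12.5 µM H3K4me3, 25 µM 2-OG, 50 µM Fe(II), 100 µM ascorbate, 0.25 mM NAD⁺, 0.25 U/mL FDH; ΔRFU over 30 min.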
Large screens that a line does not name were inactive.

COc1cccc(Oc2c(C)oc3cc(OS(C)(=O)=O)ccc3c2=O)c1	none
O=C1N(CCc2ccccc2)CCOC12CCN([S+](=O)([O-])c1cccnc1)CC2	none
CC1(C)CC1(CNC1CCN(c2ccc(C(=O)NCCN3CCOCC3)cc2)CC1)c1ccccc1 (stereo not given)	none
Cn1ccc(NC(=O)[C@@H]2C[C@@H](c3ccc(F)cc3)N(Cc3ccccc3)C2)n1	none
COc1ccccc1C1=NOC(C(=O)NC(C)(C)C)C1 (stereo not given)	none
Cc1ccc(Cl)cc1NC(=O)C1CC(=O)N(C2CCCCC2)C1 (stereo not given)	none
Cc1ccc(NC(=O)CSc2ncc3c(n2)-c2ccccc2N(Cc2cccc(F)c2)S3(=O)=O)cc1F	none
OCCC1CN(CCOc2ccc(F)cc2)CCN1CC1CCCCC1 (stereo not given)	none
O=C(CCC(F)(F)F)N1CCC(Oc2cnc3c(ccn3-c3cncnc3)c2)CC1	none
COCC(=O)N1CCN2C(=O)c3cc(-c4cccc(C(F)(F)F)c4)ccc3NC(=O)[C@H]2C1	KDM5B inh 28.2µM
O=C(NCCc1ccncc1)C1CN(S(=O)(=O)c2ccccc2)CC12CCOCC2 (stereo not given)	none
COc1cc(OC)cc(C(=O)NC2CC3CCC2C3)c1 (stereo not given)	none
CCCc1noc(-c2cccn3c(CNC(=O)c4ccc(OC)cc4C)nnc23)n1	none
CCn1cc(C(=O)N[C@@H]2COCC[C@@H]2OCC2CC2)c(=O)c2ccc(C)nc21	none
C=CCNC(=O)c1ccccc1NC(=O)C1CCC1	none
COc1cccc(C2Cn3nnc(-c4nc(-c5ccccc5Br)no4)c3CO2)c1 (stereo not given)	none
Cc1occc1-c1nnc(SCC(=O)Nc2ccc3c(c2)OC2(CCCCC2)O3)o1	none
CCC(O)C1=C(c2ccccc2)Oc2ccccc2C1c1ccccc1 (stereo not given)	none
C[C@@H]1CN(C(=O)c2ccc(-c3nnn(C)n3)cc2)C[C@@]1(O)C1CC1	none
CCO[C@H]1CN(Cc2ccccc2OCC(=O)N2CCC(C)CC2)C[C@@H]1O	none
COc1ccc(-c2cc3c(nc2OC)nc(CC2CC2)n3C)cc1OC	none
O=C(O)C(c1c[nH]c2cc(F)ccc12)N1CCN(CCNc2cc(=O)oc3ccccc23)CC1 (stereo not given)	none
CCCCc1cn(CC2CCN(C(=O)c3ccsc3)CC2)nn1	none
CNC(=O)[C@@H]1CN(C(=O)c2cnc[nH]2)C[C@H]1COC	none
Cc1ccc(-c2noc(-c3nc(Cc4ccc(F)cc4)no3)n2)cc1	none
CCCN(C)Cc1ccc(C(=O)OC)cc1	none
O=C(COc1ccc(F)cc1)NCC(=O)N1CCN(c2ccccn2)CC1	KDM5B inh 25.1µM
O=C1CCCCC1Sc1nc2cc(Cl)ccc2s1 (stereo not given)	none
C/C(=N\Nc1nnc(Cl)c2ccccc12)c1ccc([N+](=O)[O-])cc1	none
O=C(CCC1CCN(C(=O)c2ccccc2)CC1)NCCCN1CCCC1=O	none
COC[C@@H]1CN(c2cnccn2)C[C@H]1C(=O)NCc1ccc(C)c(C)c1	KDM5B inh 17.8µM
CCOc1ccc(NC(=O)Cn2ccn3nc4c(c3c2=O)CCCC4)cc1	none
Cn1c(SCc2nc3ccccc3o2)nnc1-c1ccc(Cl)cc1	none
Cc1cccc(CNC(=O)c2csc(N3CCN(c4ccccc4)CC3)n2)c1	none
O=C1N(Cc2cccc(F)c2F)CCCC12CCN(c1nc3ccccc3o1)C2 (stereo not given)	none
O=C(Nc1ccc2nnc(-c3ccc(C(=O)N4CCCCC4)cc3)n2c1)C1CCC1	KDM5B inh 20µM
CCCCNC(=O)c1c(-c2ccccc2)c(-c2ccccc2)nn(C)c1=O	none
COc1ccc(-c2noc([C@@H]3CCCN3C(=O)c3cc(OC)c(OC)c(OC)c3)n2)cc1OC	none
Cc1cnc(-c2ccncc2)n1CCNC(=O)NCc1ccc(F)cc1	none
CC1(CCCCc2ccccc2)COc2ccc(C(=O)NCc3cccnc3)cc2N1 (stereo not given)	KDM5B inh 28.2µM
COC(=O)[C@@H]1Cc2c([nH]c3ccccc23)[C@H]2C[C@@H](NCCN3CCOCC3)C[C@@H](c3ccc(F)cc3)N21	none
Cc1nc2c(OCC(=O)c3ccccc3)cccn2c(=O)c1-c1cc(C)n(-c2ccc(Cl)cc2)n1	KDM5B inh 16µM
COCC(=O)N[C@@H]1CN(Cc2cccc(OC)c2OC)C[C@H]1CO	none
CCOC(=O)c1c(CN2CCC(C(=O)NCC(F)(F)F)CC2)nc2ccccc2c1C	none
COCCN[C@@H]1C[C@@H]2c3[nH]c4ccccc4c3C[C@@H](C(=O)OC)N2[C@H](c2ccc(F)c(F)c2)C1	KDM5B inh 12.6µM
CN1CCCC1CCNc1nccc(-c2cnn(-c3ccccc3F)c2)n1 (stereo not given)	KDM5B inh 28µM
O=C(O)c1ccc2ncccc2c1	none
COc1ccc(-c2c(C(F)(F)F)oc3cc(OC(=O)C(C)C)ccc3c2=O)cc1OC	none
Cc1ccc(C)c(S(=O)(=O)N2CCCC2c2nc3ccccc3[nH]2)c1 (stereo not given)	none
CC(C)COc1cccc(C(=O)Nc2cccc(C(F)(F)F)c2)c1	none
COc1ccccc1OCC(=O)Nc1cc(-c2ccccc2)no1	none
O=C(O)Cn1ccc2cc(OCCc3cccc(-c4ccc(F)cc4F)c3)cnc21	KDM5B inh 35.5µM
CCN(C(=O)C1CCCCC1)C1CC1	none
COc1ccccc1C(=O)N(Cc1ccc(C(C)C)cc1)C1CCS(=O)(=O)C1 (stereo not given)	none
CN(C)C(=O)c1c[nH]c2cccnc12	KDM5B inh 126µM
Cc1ccccc1NC1(c2nnnn2-c2ccccc2C)CCCC1	none
Cc1cc(Nc2ccccc2)nc(N2CCN(C(=O)Nc3cccc(Cl)c3)CC2)n1	none
CC(NC(=O)c1cc(-c2ccco2)nc2ccccc12)C(=O)NCc1ccccc1 (stereo not given)	none
COc1ccc(C(=O)N(Cc2ccc(N(C)C)cc2)CC2CCCO2)cc1 (stereo not given)	none
O=C1NCc2ccccc2CC12CCCN2Cc1ccc(Cl)s1 (stereo not given)	none
O=c1c2nc(NCc3ccccc3)ccc2ncn1Cc1ccccn1	none
COc1ccc(CN2Cc3cc(NC(=O)Cc4ccc(F)cc4)ccc3OCC2=O)c(OC)c1	none
CCc1noc(-c2cccn3c(CNC(=O)c4ccccc4C)nnc23)n1	KDM5B inh 28µM
O=C(NCc1ccc(F)cc1)c1ccc(NC(=O)C2CCCO2)cc1 (stereo not given)	none
NC1CCc2nn(CC(=O)N3CCCN(c4ncccn4)CC3)c(=O)n2CC1 (stereo not given)	KDM5B inh 28µM
COC1CCN(C(=O)Cn2c3c(c(=O)n2Cc2ccccc2)CCN(Cc2ccccc2)C3)CC1	none
CCCCN(C)Cc1ccc(OCc2ccccc2)c(OC)c1	none
c1csc(CN2Cc3[nH]cnc3C[C@H]2c2nc(-c3ccc4ccccc4c3)no2)c1	KDM5B inh 28.2µM
CC(C)C1=NOC2(CCN(Cc3ccc(C(F)(F)F)cc3)C2)C1 (stereo not given)	none
O=C1NCC2(CCN(C(=O)c3cn(CCC4CCCCN4)nn3)CC2)O1 (stereo not given)	none
Cc1cc(C)n(CC(=O)NCC(=O)N2CCCCCCNC(=O)CC2c2ccccc2)n1 (stereo not given)	none
COc1ccc(-c2cc(C(=O)NCc3cccs3)no2)cc1	none
Cc1ccc(CNC(=O)COc2ccc3c(C)cc(=O)oc3c2)cc1	none
COc1ccccc1-c1nc(C(=O)N(C)C)n2ccncc12	KDM5B inh 100µM
CC(C)NC(=O)c1onc(-c2ccc(F)cc2)c1[C@H](C)O	none
CC(C)(CC(=O)O)CC(=O)N1Cc2[nH]cnc2C[C@H]1c1nc(-c2ccc3ccccc3c2)no1	none
Cc1nc2ccccc2nc1SCC(=O)Nc1ccccc1OC(C)C	none
Cc1c(-c2ccccc2F)[nH]c2ccc(CNC(=O)CN3CC(=O)NC3=O)cc12	KDM5B inh 28µM
